# Experimental data taken from PubChem BioAssay AID1159580 (chemical genetic matrix, 2015).
# The campaign covered roughly 5,500 compounds. About 2,000 (36%) were called active. Not shown: some 18% with an inconclusive outcome. Some of the results follow. A number with no mark means an inactive call. No stated cut-off is given here; in the data, active means normalized growth mostly below about 0.91 (no sharp cut-off); inconclusive means no clear call, values can overlap the other calls; inactive means mostly above about 0.92.
# Assay: chemical genetic growth profiling, strain panel (AID 1159580);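 further: tested at 20 µM; growth read once vehicle control cultures reached saturation at 30 °C; 1 = growth at the plate median or of vehicle wells; lower values mean less growth of the strain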
# Conditions: S. cerevisiae deletion strains, growth OD
smiles,measurement,setting,value
CC(=O)Nc1ccc([N+](=O)[O-])cc1[N+](=O)[O-],normalized growth,"locus YAR019C, strain CDC15, hits give low values",0.619 (active)
same,normalized growth,"locus YBL105C, strain PKC1, hits give low values",0.925
same,normalized growth,"locus YBR135W, strain CKS1, hits give low values",0.911
same,normalized growth,"locus YBR136W, strain MEC1, hits give low values",0.922
same,normalized growth,"locus YBR160W, strain CDC28, hits give low values",0.918
same,normalized growth,"locus YDL017W, strain CDC7, hits give low values",0.927
same,normalized growth,"locus YDL028C, strain MPS1, hits give low values",0.924
same,normalized growth,"locus YDL101C, strain DUN1, hits give low values",0.671 (active)
same,normalized growth,"locus YDL108W, strain KIN28, hits give low values",0.912
same,normalized growth,"locus YDL132W, strain cdc53, hits give low values",0.838 (active)
same,normalized growth,"locus YDL214C, strain PRR2, hits give low values",0.165 (active)
same,normalized growth,"locus YDR052C, strain DBF4, hits give low values",0.931
same,normalized growth,"locus YDR054C, strain cdc34, hits give low values",0.625 (active)
same,normalized growth,"locus YDR226W, strain ADK1, hits give low values",0.911
same,normalized growth,"locus YDR477W, strain SNF1, hits give low values",0.188 (active)
same,normalized growth,"locus YER123W, strain YCK3, hits give low values",0.114 (active)
same,normalized growth,"locus YER133W, strain GLC7, hits give low values",0.131 (active)
same,normalized growth,"locus YFL009W, strain cdc4, hits give low values",0.899
same,normalized growth,"locus YFL029C, strain CAK1, hits give low values",0.605 (active)
same,normalized growth,"locus YFR003C, strain YPI1, hits give low values",0.926
same,normalized growth,"locus YFR019W, strain FAB1, hits give low values",0.27 (active)
same,normalized growth,"locus YFR028C, strain CDC14, hits give low values",0.9
same,normalized growth,"locus YGR040W, strain KSS1, hits give low values",0.206 (active)
same,normalized growth,"locus YGR052W, strain FMP48, hits give low values",0.175 (active)
same,normalized growth,"locus YGR092W, strain DBF2, hits give low values",0.349 (active)
same,normalized growth,"locus YHR030C, strain SLT2, hits give low values",0.123 (active)
same,normalized growth,"locus YHR079C, strain IRE1, hits give low values",0.388 (active)
same,normalized growth,"locus YHR082C, strain KSP1, hits give low values",0.205 (active)
same,normalized growth,"locus YHR205W, strain SCH9, hits give low values",0.0559 (active)
same,normalized growth,"locus YIL147C, strain SLN1, hits give low values",0.927
same,normalized growth,"locus YJL095W, strain BCK1, hits give low values",0.174 (active)
same,normalized growth,"locus YJL128C, strain PBS2, hits give low values",0.878
same,normalized growth,"locus YJL157C, strain FAR1, hits give low values",0.307 (active)
same,normalized growth,"locus YJR016C, strain ILV3, hits give low values",0.924
same,normalized growth,"locus YJR066W, strain TOR1 (second series), hits give low values",0.145 (active)
same,normalized growth,"locus YJR066W, strain TOR1, hits give low values",0.152 (active)
same,normalized growth,"locus YKL048C, strain ELM1, hits give low values",0.707 (active)
same,normalized growth,"locus YKL067W, strain YNK1, hits give low values",0.284 (active)
same,normalized growth,"locus YKL101W, strain HSL1, hits give low values",0.534 (active)
same,normalized growth,"locus YKL193C, strain SDS22, hits give low values",0.753 (active)
same,normalized growth,"locus YKL203C, strain TOR2, hits give low values",0.213 (active)
same,normalized growth,"locus YLR113W, strain HOG1, hits give low values",0.153 (active)
same,normalized growth,"locus YLR133W, strain CKI1, hits give low values",0.438 (active)
same,normalized growth,"locus YLR403W, strain SFP1, hits give low values",0.21 (active)
same,normalized growth,"locus YML070W, strain DAK1, hits give low values",0.202 (active)
same,normalized growth,"locus YMR205C, strain PFK2 (second series), hits give low values",0.511 (active)
same,normalized growth,"locus YMR277W, strain FCP1, hits give low values",0.668 (active)
same,normalized growth,"locus YNL006W, strain LST8, hits give low values",0.927
same,normalized growth,"locus YNL020C, strain ARK1, hits give low values",0.558 (active)
same,normalized growth,"locus YNL161W, strain CBK1, hits give low values",0.722 (active)
same,normalized growth,"locus YNL183C, strain NPR1, hits give low values",0.105 (active)
same,normalized growth,"locus YNL207W, strain RIO2, hits give low values",0.909
same,normalized growth,"locus YNL222W, strain SSU72, hits give low values",0.711 (active)
same,normalized growth,"locus YNL307C, strain MCK1 (second series), hits give low values",0.241 (active)
same,normalized growth,"locus YOL078W, strain AVO1, hits give low values",0.679 (active)
same,normalized growth,"locus YOL136C, strain PFK27, hits give low values",0.227 (active)
same,normalized growth,"locus YOR061W, strain CKA2, hits give low values",0.587 (active)
same,normalized growth,"locus YOR119C, strain RIO1, hits give low values",0.196 (active)
same,normalized growth,"locus YOR231W, strain MKK1, hits give low values",0.396 (active)
same,normalized growth,"locus YOR329C, strain SCD5, hits give low values",0.929
same,normalized growth,"locus YPL031C, strain PHO85, hits give low values",0.213 (active)
same,normalized growth,"locus YPL153C, strain RAD53, hits give low values",0.271 (active)
same,normalized growth,"locus YPL204W, strain HRR25, hits give low values",0.276 (active)
same,normalized growth,"locus YPL209C, strain IPL1, hits give low values",0.915
same,normalized growth,"locus YPL256C, strain CLN2, hits give low values",0.164 (active)
same,normalized growth,"locus YPR025C, strain CCL1, hits give low values",0.92
same,normalized growth,"locus YPR106W, strain ISR1, hits give low values",0.926
same,normalized growth,"locus YPR111W, strain DBF20, hits give low values",0.902
same,normalized growth,"strain NNK1, hits give low values",0.931
same,normalized growth,"strain TSCII, hits give low values",0.587 (active)
